Bioassay records deposited in PubChem BioAssay by National Center for Advancing Translational Sciences (NCATS).
Rab9 promoter act: Rab9 promoter activation; Huh7 Rab9 promoter-luciferase reporter, luminescence, 24 h; 320,000 tested, 2.8% active; AID 485297; Potency, µM (top dose mostly 9.22 µM), for the others: top-dose activation, negative = inhibition, usual class: activators; further: % of control where 0% means no effect; nearly all actives have a fitted effect of over 60% in size
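Promoter activation is measured as luciferase luminescence in Huh7 cells stably transfected with a Rab9 promoter–luciferase construct, following 24 h compound exposure at 37 °C and 10 min reagent incubation at ambient temperature.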
SMN2 splice up: enhancers of SMN2 splice variant expression; 210,000 tested, 2.8% active; HEK293 SMN2-luciferase splicing reporter, luminescence, 30-36 h; Potency, µM (doses to about 46.1 µM), for inactives: top-dose activity change, positive = activation, usual class: activators; further: % of control where 0% means no effect; nearly all actives have a fitted effect of over 55% in size
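HEK293 cells carry an SMN2 […]–luciferase reporter in which exon 7 inclusion puts luciferase in frame. Cells were plated 10-12 h before compound addition, then incubated 30-36 h at 37C. ONE-Glo luminescence was read; sodium butyrate at 4.5 mM final served as control.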
Luc counter: counter-screen: inhibitors of Kinase-Glo firefly luciferase; Q27757; Kinase-Glo luciferase, ATP luminescence, 8 min; Potency, µM (series often up to 38.3 µM), for inactives: top-dose activity change, negative = inhibition, most hits filed as inhibitors; 200,000 tested, 0.28% active; AID 1379; further: on the % scale 0 is the no-effect control and ±100 the full control effect; nearly all actives have a fitted effect of over 60% in size
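Substrate mix (final 50 mM imidazole pH 7.2, 50 mM KCl, 7 mM MgCl2, 10 uM ATP, 0.01% Tween 20, 0.05% BSA) plus pin-tool compound, then Kinase-Glo detection mix; 8 min ambient, luminescence read.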
NPC1 promoter act: NPC1 promoter activation | 320,000 tested, 2.4% active | Potency, µM (top dose mostly 9.22 µM), without a hit: at the top dose activation, most hits filed as activators | Huh7 NPC1 promoter luciferase reporter, 24 h; further: % of control where 0% means no effect; nearly all actives have a fitted effect of over 60% in size
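Readout is luciferase luminescence, reflecting NPC1 promoter activation in stably transfected Huh7 cells after 24 h compound exposure at 37 °C in reduced-serum medium with 10% FBS.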
FLuc counter: firefly luciferase modulation, counter-screen for miR-21 project; P08659; purified FLuc, Km substrates, luminescence inhibition; Potency, µM (series often up to 57.5 µM), for inactives: top-dose activity change, negative = inhibition, most hits filed as inhibitors; 360,000 tested, 6.9% active;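 further: plate controls were vehicle for no effect and reference inhibitor for full effect; nearly all actives have a fitted effect of over 55% in size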
Target sequence (P08659 whole entry, looked up): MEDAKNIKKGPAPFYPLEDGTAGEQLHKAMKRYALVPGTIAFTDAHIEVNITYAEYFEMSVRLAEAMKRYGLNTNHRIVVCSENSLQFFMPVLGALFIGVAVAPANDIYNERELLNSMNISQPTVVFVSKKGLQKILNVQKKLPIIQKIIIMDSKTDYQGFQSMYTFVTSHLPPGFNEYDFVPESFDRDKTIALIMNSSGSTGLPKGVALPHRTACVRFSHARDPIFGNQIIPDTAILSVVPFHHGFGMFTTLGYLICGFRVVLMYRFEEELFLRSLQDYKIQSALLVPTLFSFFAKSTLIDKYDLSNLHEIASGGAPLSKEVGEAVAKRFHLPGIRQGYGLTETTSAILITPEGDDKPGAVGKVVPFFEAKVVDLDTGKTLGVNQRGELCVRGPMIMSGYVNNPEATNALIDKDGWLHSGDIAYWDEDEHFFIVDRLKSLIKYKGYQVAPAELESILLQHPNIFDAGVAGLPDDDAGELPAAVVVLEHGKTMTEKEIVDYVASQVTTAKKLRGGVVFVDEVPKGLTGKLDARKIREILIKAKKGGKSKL
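Purified P. pyralis luciferase, 10 nM final, with Km-level 10 uM D-luciferin and 10 uM ATP in 50 mM Tris acetate pH 7.5, 10 mM Mg acetate, 0.01% Tween-20, 0.05% BSA; 6-point qHTS titration about 60 µM downward; luminescence read.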
The depositor's hits bear a star; ? = inconclusive; . = no result shown; [ ] = remark or other dose. Shown are actives, neighbours in structure and some others; about 7.3% of the full set was active somewhere. The call rests on the fitted dose curve; in most records, active means well fitted curve in the direction sought with a large enough effect; inconclusive means small, poorly fitted or top-dose-only effect, or another doubt; inactive means no such curve, though single readings can be large; an effect the other way counts as inactive or inconclusive. Potency means the concentration at half of the fitted maximal effect.

SMILES	Rab9 promoter act	SMN2 splice up	Luc counter	NPC1 promoter act	FLuc counter
CCn1c(=N)n(CC(=O)c2ccc(Cl)c(Cl)c2)c2ccccc21	3.98µM*	.	.	4.47µM*	?
CC(=O)c1ccc(NC(=O)c2ccc(CNc3c(N4CCOCC4)c(=O)c3=O)cc2)cc1	1.2%	.	.	-1.9%	12µM*
COc1ccccc1Cn1c(/C=C/c2ccccc2)nc2ccccc21	?	?	-22.3%	18.2%	3.01µM*
COC(=O)C1=NN(C(=O)c2ccccc2)C(O)(c2ccc([N+](=O)[O-])cc2)C1 (stereo not given)	0.1%	.	.	-2.3%	23.9µM*
COc1cc(Br)ccc1C1C(C(=O)Nc2ccc(C)cc2C)=C(C)Nc2nnnn21 (stereo not given)	.	-1.9%	.	.	0.5%
Cc1cc(-c2nnco2)c(C)n1-c1ccccc1	?	?	-2.2%	?	12µM*
C=CCNC(=O)c1cc2c(=O)n3ccccc3nc2s1	1.78µM*	.	.	2.51µM*	16.9µM*
BrCCOCCOc1ccc2ccccc2c1	?	?	-0.1%	?	15.1µM*
c1ccc(-c2nc(-c3cccnc3)n[nH]2)cc1	27.8%	?	-2.2%	16.4%	?
Cc1ccc2nc(NC(=O)c3ccco3)sc2c1	0.794µM*	1.12µM*	?	?	0.269µM*
CCS(=O)(=O)N1Cc2ccccc2CC1C(=O)Nc1cccc(C)c1 (stereo not given)	26.9%	?	0.1%	?	23.9µM*
Cc1ccc(NC(=O)C2CCN(c3nc(-c4ccc(C(C)C)cc4)no3)CC2)c(Cl)c1	.	.	.	.	21.3µM*
C=CCOC(=O)/C(=C/c1cccc2ccccc12)NC(=O)c1ccccc1	19.8%	?	-0.5%	10.2%	19µM*
CN(C(=O)c1cc2c(=O)n3ccccc3nc2n1C)c1ccccc1	.	.	.	.	2.4%
O=C(Nc1ccc2c(c1)CCC2)Nc1ccc2c(c1)OCO2	2.24µM*	12.6µM*	-2.6%	3.55µM*	?
Cc1ccc2cc(NC(=O)c3ccccc3C)ccc2n1	3.55µM*	.	.	2.82µM*	5.36µM*
CCC1=Nc2cc(C(=O)NCCc3ccc(OC)c(OC)c3)ccc2Sc2ccccc21	.	-39.5%	.	.	-2.6%
CS(=O)(=O)Nc1ccccc1C(=O)Nc1ccccc1C(=O)N1CCCC1	1.5%	.	.	3.7%	4.3%
O=C1c2ccccc2C(=O)c2c1ccc(O)c2O	.	-30.6%	-8.2%	.	.
CCN(CC)CCN1C(=O)C(=O)/C(=C(/O)c2ccc(OC)cc2)C1c1cccs1 (stereo not given)	6.1%	-1.1%	-3.9%	15.1%	?
Cc1ccc(CNC(=O)Cn2cc(S(=O)(=O)Cc3ccccc3Cl)c3ccccc32)cc1	.	.	.	.	-16.0%
CCOC(=O)Cn1c(=O)oc2cc(S(=O)(=O)N3CCN(c4cccc(Cl)c4)CC3)ccc21	.	-1.8%	.	.	-4.1%
Cc1ccc(-c2csc(NC(=O)N3CCOCC3)n2)cc1	15.5%	-24.6%	3.6%	5.2%	26.9µM*
Cc1ccc(-c2csc(NC(=O)C3=COCCO3)n2)cc1	2.82µM*	14.1µM*	-0.7%	?	15.1µM*
Cc1cc(C(=O)COC(=O)c2ccc(O)cc2O)c(C)n1C(C)C	3.55µM*	.	.	3.55µM*	4.78µM*
SMILES	Rab9 promoter act	SMN2 splice up	Luc counter	NPC1 promoter act	FLuc counter
O=C(Nc1cccc([N+](=O)[O-])c1)Nc1ccc2c(c1)OCCO2	1.78µM*	11.2µM*	-0.6%	?	2.69µM*
COc1cc(/C=C2\CCC/C(=C\c3ccc(O)c(OC)c3)C2=O)ccc1O	-12.8%	.	.	-4.3%	19µM*
O=C(O)Cc1sc(Nc2ccccc2Cl)nc1-c1ccccc1	.	69.4%	.	.	3.38µM*
O=C(c1cccn1-c1nnc(N2CCCC2)s1)N1CCN(c2ccc(Cl)cc2)CC1	.	.	.	.	-9.8%
CC1CCc2c(sc3[nH]c(=S)n(C)c(=O)c23)C1 (stereo not given)	23.2%	.	.	11.9%	19µM*
Cc1ccccc1-c1nc(-c2ccc(Br)o2)no1	2.24µM*	.	.	1.78µM*	3.38µM*
O=C(/C=C/c1ccccc1)Nc1ccc(N2CCCCC2)cc1	3.98µM*	?	-3.3%	?	?
Cc1cccc(-c2noc(Cc3ccccc3)n2)c1	?	?	-5.7%	?	?
CCOc1cc(/C=N/Nc2nc(-c3cccs3)c(NC(C)=O)s2)ccc1O	1.1%	.	.	-0.8%	26.9µM*
Cc1ccc(N/C=C/C(=O)c2cccs2)cc1	0.141µM*	2µM*	?	?	0.12µM*
COC(=O)c1ccc(Cn2c(=O)cc(C)c3c(C)nn(C)c32)cc1	.	.	.	.	-15.2%
Cc1nc2ccccn2c1/C(O)=C1\C(=O)C(=O)N(CCN2CCOCC2)C1c1cccs1 (stereo not given)	-4.9%	5.1%	1.7%	-2.7%	2.7%
CC(=O)c1ccc2c(c1)Cc1cc(C(C)=O)ccc1-2	1.78µM*	.	.	2.51µM*	?
O=C(CSc1nnc2ccccn12)c1ccc(Cl)cc1	3.55µM*	-8.4%	-1.9%	22.6%	?
O=C(Nc1ccccn1)c1cc2ccccc2o1	0.562µM*	0.708µM*	8.91µM*	?	0.301µM*
CCC(=O)Nc1ccc(CC)cc1-c1nc2ccccc2n(Cc2ccccc2)c1=O	.	.	.	.	-6.1%
CCCCCOC(=O)CSc1nc2sc3c(c2c(=O)n1Cc1ccccc1)CC(C)(CC)OC3 (stereo not given)	.	-4.8%	.	.	3.0%
C=CCSc1n[nH]c(-c2ccc(OC)cc2)n1	2µM*	14.1µM*	-7.8%	2.82µM*	15.1µM*
CSc1ncccc1C(=O)OCC(=O)c1cc(C)n(CC2CCCO2)c1C (stereo not given)	0.398µM*	.	.	1.12µM*	0.601µM*
CCc1ccc(NC(=O)Nc2cccs2)cc1	0.794µM*	14.1µM*	-4.6%	1.12µM*	0.849µM*
Cc1ccc(/C=C/C(=O)c2c(C)cc(C)[nH]c2=O)cc1	-8.6%	-43.7%	-2.3%	1.3%	-2.6%
COc1ccc(Nc2nc(=O)c3cc([N+](=O)[O-])ccc3s2)cc1	6.3%	.	.	0.2%	-3.1%
COc1ccc(CNC(=O)C2CCN(S(=O)(=O)c3cccc(-c4noc(C)n4)c3)CC2)cc1	.	.	.	.	-0.1%
Cc1cccc(NC(=O)CCc2c(C)nn(-c3ccc(N4CCOCC4)nn3)c2C)c1	25.7%	.	.	28.3%	15.1µM*
CC(C)CN(CC#N)CC(C)C	.	-2.8%[9.22 µM]	0.7%[7.66 µM]	.	.
SMILES	Rab9 promoter act	SMN2 splice up	Luc counter	NPC1 promoter act	FLuc counter
CCCCCC(=O)N(c1ccc(OCC)cc1)S(=O)(=O)c1ccc2c(c1)n(C)c(=O)n2C	.	-23.9%	.	.	-0.6%
Oc1ccccc1/C=N/NC(=S)NC1CC2CC1C1C=CCC21 (stereo not given)	?	.	.	16.9%	5.36µM*
CC1CCc2c(sc3nc(CSc4ncn[nH]4)[nH]c(=O)c23)C1 (stereo not given)	17.8%	.	.	11.6%	15.1µM*
COC(=O)c1ccc(NC(=O)Nc2ccc3c(c2)OCO3)cc1	?	.	.	?	6.75µM*
CCc1cccc(NCc2ccccc2-c2nnc(-c3ccccc3Cl)o2)c1	.	-2.9%	.	.	3.38µM*
COC(=O)c1ccc(NC(=O)c2cc(=O)c3ccc(C)cc3o2)cc1	.	1.0%	.	.	-4.7%
Cc1cc(-c2ccccc2)nc2cc(C(=O)Nc3cc(C(F)(F)F)ccc3Cl)nn12	.	-5.3%	.	.	-1.2%
